In the library only some 4.1% were active in any assay of this set; here they are far more common.
tim23-1 inh = growth inhibitors of tim23-1 mutant yeast | 330,000 tested, 1.3% active | inhibition, % at 20 µM | S. cerevisiae tim23-1 growth, BacTiter-Glo luminescence, 24 h | AID 463212;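 active means growth inhibition of the mutant yeast at or above 50%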;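 further: temperature-sensitive mutant grown at 25 °C; plate controls were DMSO-treated mutant yeast for no effect and medium wells lacking yeast for full effect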
TIM10 inh = TIM10 yeast growth inhibition; S. cerevisiae TIM10 strain growth, BacTiter-Glo luminescence, 24 h; inhibition, % at 10 µM; 330,000 tested, 1.4% active;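 active means inhibition of 40% or more at the single tested concentration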;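 further: wild-type TIM10 isogenic control strain grown at permissive 25 °C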
NALP1 yeast inh = inhibitors of NALP1 inflammasome in yeast | S. cerevisiae NALP1/ASC/caspase-1 growth, X-gal OD620, 72 h | inhibition, % at 10 µM | 280,000 tested, 0.61% active | AID 2071; in the data active means inhibition mostly above about 24%, no sharp cut-off; inactive means mostly below about 32%
NLRP3 yeast inh = NALP3 inhibition in yeast. Yeast reconstituted NLRP3/ASC/caspase-1, beta-gal luminescence, 24 h. inhibition, % at 10 µM. 330,000 tested, 0.39% active. AID 2825;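 active means inhibition of 50% or more; inactive means inhibition below 50%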;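 further: plate controls were induced DMSO wells for no effect and uninduced yeast grown without galactose for full effect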
PfHsp90 set2 = growth inhibition of yeast expressing Plasmodium Hsp90 | AID 504621 | inhibition, % at 9.4 µM | 310,000 tested, 0.32% active | S. cerevisiae expressing PfHsp90, BacTiter-Glo ATP, 48 h; yeast lacking PDR1 and PDR3 efflux regulators;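 active means every replicate shows inhibition above about 80%, whatever the replicate mean, limit read from the data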;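 further: 0% = DMSO neutral controls and 100% = 20 µM radicicol positive controls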
tim10-1 inh = growth inhibitors of tim10-1 mutant yeast | S. cerevisiae tim10-1 ts strain growth, BacTiter-Glo, 24 h | inhibition, % at 20 µM | 330,000 tested, 2.2% active;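 active means inhibition of at least 40%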;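 further: mutant grown at 25 °C; 0% = DMSO wells with yeast and 100% = wells holding no yeast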
NALP3 yeast conf = NALP3 inhibition confirmation in yeast | 1,300 tested, 81% active | yeast expressing human NALP3, luminescence | inhibition, % at 10 µM | shares compounds with NLRP3 yeast inh; in the data active means inhibition above about 48%
Casp1 ASC ctr = counter-screen for NALP3 inhibitors: yeast caspase-1-ASC | shares compounds with NLRP3 yeast inh | yeast expressing Caspase-1-ASC, luminescence counter screen | inhibition, % at 10 µM | 1,000 tested, 66% active
NALP3 retest = retest-confirmed inhibitor of NALP3 in yeast. shares compounds with NLRP3 yeast inh. yeast expressing human NALP3, luminescence read-out. inhibition, % at 10 µM. 1,000 tested, 53% active. AID 488794
Starred values were filed as active, the others as inactive; . = not tested or not shown; ! = not confirmed by another sample. Unless noted, no stated cut-off is given here; in the data, active means inhibition above about 50%; inactive means the rest.

SMILES	tim23-1 inh	TIM10 inh	NALP1 yeast inh	NLRP3 yeast inh	PfHsp90 set2	tim10-1 inh	NALP3 yeast conf	Casp1 ASC ctr	NALP3 retest
O=C(Cc1ccc(Cl)cc1)N1CCc2ccccc2C1	12.8	4.8	.	52.7*	11.0	12.3	32.4	.	.
CCCC(=O)Nc1nnc(/C=C/c2ccc(OC)cc2)s1	10.6	11.1	3.8	20.4	-5.3	-3.0	.	.	.
N#CCc1ccc(Oc2ncccn2)cc1	0.7	-3.2	-3.8	9.5	-13.7	12.2	.	.	.
FC(F)(F)c1cccc(-c2nc3nc(Cl)c(Cl)nc3[nH]2)c1	5.4	6.8	36.7	60.6*	-11.2	-7.7	97.4*	42.0	45.4
Cc1ccc(OCCn2cnc(Cl)c2Cl)cc1	1.0	-13.8	3.1	50.1*	.	14.9	58.9*	.	.
CCc1cc2cc(C)ccc2nc1SCC(=O)NC1CCCC1	6.4	4.7	-2.0	53.8*	10.7	-16.5	62.1*	35.4	31.5
CCCCOC(=O)Nc1nnc(CCc2ccccc2)s1	21.5	21.2	7.7	52.5*	-14.7	13.1	33.4	.	.
O=C(Nc1ccccc1Oc1ccccc1)c1cccs1	10.1	1.0	-4.7	-25.5	-96.3	13.6	.	.	.
COc1cccc(C2c3cc4c(cc3OC(N3CCOCC3)C2C)OCO4)c1O (stereo not drawn)	.	.	.	.	26.8	.	.	.	.
CCOc1cc(S(=O)(=O)N2CCCC2)c(C)cc1C	14.7	11.8	17.3	39.0	-14.4	11.1	.	.	.
O=[N+]([O-])c1cc(Br)c(O)c(/C=N/Nc2nnnn2-c2cccc3ccccc23)c1	31.8	9.6	13.4	52.4*	-4.2	24.7	47.2*	.	.
COCCN(C(=O)CCC(=O)Nc1cc(C)on1)C(C(=O)NC1CCCC1)c1ccccc1C (stereo not drawn)	12.6	10.3	6.5	-1.1	10.6	-5.8	.	.	.
O=C(OCC(=O)N1CCCC1=O)c1cc2ccccc2o1	8.3	1.8	.	12.2	24.2	-0.9	.	.	.
CCCCOc1ccc(CSCCN)cc1Cl	13.3	4.9	6.6	67.4*	-13.6	-3.0	75.7*	.	.
O=C1/C(=C\c2ccc(Br)o2)Cc2ccccc21	26.9	20.0	29.5	-7.6	27.4	14.2	.	.	.
Cc1ccc(/C=C/C(=O)Nc2sc(C)c(C)c2C(=O)OC(C)C)o1	10.9	1.7	5.0	6.4	-96.9	13.6	.	.	.
CC(C)CCNC(=O)c1ccc(-c2ccccc2)cc1	21.9	13.1	-0.3	52.1*	.	15.1	61.0*	47.1	36.0
Cc1ccc(-n2c(SCCN)nnc2-c2cccc(C)c2)cc1	13.3	-13.2	.	77.7*	-8.3	10.6	78.2*	.	.
CCOc1cc(C)c(S(=O)(=O)N2CCCCC2)cc1C	12.7	-11.8	1.4	74.3*	12.2	-1.9	75.7*	79.8*	65.3*
Cc1cc(C(=O)N/N=C/c2ccc([N+](=O)[O-])s2)n[nH]1	48.3	6.6	9.7	23.6	5.1	-12.3	.	.	.
c1ccc(CCn2cccc2)nc1	.	.	.	.	25.6	.	.	.	.
CCOC(=O)C1=C(COCCN)NC(C)=C(C(=O)OC)C1c1ccccc1Cl (stereo not drawn)	15.3	15.3	.	52.7*!	-9.7	22.0	58.8*	44.0	48.6
COc1cc(C)c(S(=O)(=O)N2CCCC2)cc1C	19.4	-10.2	23.8	77.0*	24.2	3.4	83.1*	86.7*	64.8*
COCCN1Cc2cccc(C(=O)Nc3cc(OC)ccc3OC)c2C1=O	10.8	-2.8	27.9*	14.5	8.8	30.1	.	.	.
Oc1c(N=NC(=S)Nc2ccccc2F)c2ccccc2n1Cc1ccccc1	17.2	16.8	1.1	13.9	-40.9	24.0	.	.	.
SMILES	tim23-1 inh	TIM10 inh	NALP1 yeast inh	NLRP3 yeast inh	PfHsp90 set2	tim10-1 inh	NALP3 yeast conf	Casp1 ASC ctr	NALP3 retest
O=C(Nc1cnc2ccccc2c1)c1ccco1	16.3	15.3	0.9	51.7*	-6.1	-21.5	38.0	41.3	42.0
CC(C)(C)C(=O)N1CCN(c2ccnc3cc(Cl)ccc23)CC1	12.1	3.1	-68.6	19.7	-14.4	-3.3	.	.	.
O=C(Nc1ccc([N+](=O)[O-])cc1)Nc1ccc(Cl)cc1F	-18.7	3.8	24.4	76.5*	16.6	25.2	48.8*	27.1	20.0
O=C(COC(=O)C1C2CC3OC(=O)C1C3C2)Nc1cccc(C(F)(F)F)c1 (stereo not drawn)	19.3	1.7	11.7	1.2	26.3	10.6	.	.	.
CC1(c2nnc(-c3ccccc3)o2)CC(c2ccc(Cl)cc2)=NO1 (stereo not drawn)	26.8	-21.4	6.1	51.9*	19.8	6.0	56.1*	25.9	21.9
C[C@@H]1CN([C@H](C)CO)C(=O)Cc2cc(NC(=O)CCC(F)(F)F)ccc2O[C@@H]1CN(C)S(=O)(=O)c1ccccc1	.	.	.	.	6.1	.	.	.	.
CC(C)Oc1ccc2c(=O)c(-c3ccccc3)coc2c1	26.4	-5.5	49.2	57.6*	6.7	11.2	66.0*	40.4	36.7
O=C(Nn1cnnc1)c1ccc(F)cc1	15.6	8.4	-4.2	24.7	15.3	24.7	.	.	.
CCc1ccc(C(=O)C(C)OC(=O)Cc2n[nH]c(=O)c3ccccc23)cc1 (stereo not drawn)	18.5	16.8	7.3	10.5	0.7	17.7	.	.	.
C=C1CCN([C@H](C(=O)O)C(C)C)S(=O)(=O)c2ccccc21	1.8	10.5	.	13.2	.	-1.5	.	.	.
CSCC[C@H](NC(=O)Cc1c(C)c2cc3c4c(oc3cc2oc1=O)CCCC4)C(=O)O	8.4	-1.3	6.2	-1.4	-21.2	16.5	.	.	.
O=C(Cc1ccc(Cl)cc1)NN1C(=O)c2ccccc2C1=O	7.6	2.4	23.5	1.2	-1.4	8.5	.	.	.
CSCCC(NC(=O)c1ccco1)C(=O)N(C)CC(=O)Nc1ccccc1Br (stereo not drawn)	3.4	3.7	.	8.1	.	5.3	.	.	.
CCOC(=O)C1(CCOc2ccccc2)CCN(Cc2nccn2CC)CC1	12.5	17.5	-0.7	9.5	3.0	27.8	.	.	.
COc1ccc(C(=O)Nc2cccc(C)n2)cc1S(=O)(=O)N1CCCc2ccccc21	.	.	.	.	-32.3	.	.	.	.
Cc1ccc(C(=O)NNC(=O)c2cc(C)nc3ccccc23)cc1	-6.0	7.0	.	2.4	17.2	-9.4	.	.	.
O=C(N/N=C/c1cccs1)c1cc(-c2ccc3ccccc3c2)n[nH]1	29.6	6.3	.	39.8	-5.6	-23.3	.	.	.
Cc1ccc(NC(=O)C(=O)Nc2ccc(C)cn2)nc1	4.7	9.0	-0.4	13.0	-9.0	-13.0	.	.	.
C=CCOc1ccc(/C=C/C(C)=N\O)cc1	25.9	-8.8	18.6	58.8*	-41.3	2.6	67.5*	60.3*	46.9

Assay outcomes (PubChem BioAssay)
